Source: PubChem BioAssay (EPA / NIEHS)
Calls of active or inactive are those of the source. Rule for the calls: active = hit-call score of the fitted dose curve at least 0.9, where 1 is the maximum; inactive = score below 0.9.

Tests used:
[1] = ATG_ISRE_CIS: Attagene CIS-FACTORIAL HepG2 Assay for human Interferon Regulatory Factor 1 (IRF1) binding to an Interferon-Stimulated Response Element (ISRE) (AID 2282948); settings: HepG2 ISRE cis-reporter (Attagene), mRNA transcription readout; actives raise or lower the signal
In short: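 HepG2 cells transiently transfected with multiplexed cis-promoter reporter units; after 24 h compound exposure, reporter mRNA quantified by RT-PCR, FAM labelling, HpaI digestion and capillary electrophoresis. Bidirectional fit versus DMSO baseline.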

[2] = ATG_M_32_CIS: Attagene CIS-FACTORIAL HepG2 Assay for M32 Transcription Factor (Internal Marker) (AID 2282949); settings: HepG2 Attagene cis-factorial M32 reporter, mRNA; actives raise or lower the signal;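 note: background control marker of the multiplexed CIS panel rather than a real target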
In short: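 Following 24 h chemical exposure of HepG2 cells transiently expressing cis-promoter reporter constructs, reporter transcript levels were determined by RT-PCR with fluorescent labelling and capillary electrophoresis, then fitted bidirectionally against DMSO.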

[3] = ATG_M_06_CIS: Attagene CIS-FACTORIAL HepG2 Assay for M06 Transcription Factor (Internal Marker) (AID 2282950); settings: HepG2 Attagene CIS-FACTORIAL M06 internal marker reporter; actives raise or lower the signal
In short: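 Fluorescence-labelled RT-PCR products from cis-promoter reporter units, cut with HpaI and resolved by capillary electrophoresis, give the signal. Cells are human HepG2, dosed for 24 h. Serves as background control, fitted relative to DMSO.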

[4] = molecular target: Hypoxia-inducible factor 1-alpha (Homo sapiens) (UniProt Q16665); test: ATG_HIF1a_CIS: Attagene CIS-FACTORIAL HepG2 Assay for human Hypoxia Inducible Factor 1 (HIF1A) (AID 2282951); settings: HepG2 Attagene cis-factorial HIF1a reporter transcription; actives raise or lower the signal
In short: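 HepG2, transient cis-reporter library, 24 h dosing. RNA → RT (oligo dT) → PCR → 6-FAM primer extension → HpaI → CE. Bidirectional curve fit vs DMSO.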

[5] = molecular target: Hepatocyte nuclear factor 6 (Homo sapiens) (UniProt Q9UBC0); test: ATG_HNF6_CIS: Attagene CIS-FACTORIAL HepG2 Assay for human Hepatocyte Nuclear Factor 6 (HNF6) (AID 2282952); settings: HepG2 Attagene cis-factorial HNF6 reporter transcription; actives raise or lower the signal
In short: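 HepG2, transient MRTU transfection (cis promoters); 24 h chemical exposure; total RNA → oligo(dT) RT → PCR → 6-FAM labelling → HpaI cut → CE; bidirectional fit vs DMSO.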

[6] = molecular target: Heat shock factor protein 1 (Homo sapiens) (UniProt Q00613); test: ATG_HSE_CIS: Attagene CIS-FACTORIAL HepG2 Assay for human Heat Shock Transcription Factor 1 (HSE) (AID 2282953); settings: HepG2 HSE cis-reporter, Attagene RNA transcription; actives raise or lower the signal
In short: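 After a 24 h incubation with test chemical, transfected HepG2 cells were harvested for RNA; reporter transcripts were measured by RT-PCR and capillary electrophoresis. Values reflect gain or loss of signal relative to DMSO.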

[7] = ATG_MRE_CIS: Attagene CIS-FACTORIAL HepG2 Assay for human Metal Responsive Element (MRE) (AID 2282954); settings: HepG2 MRE cis-reporter transcription, Attagene multiplex; actives raise or lower the signal
In short: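 HepG2 cells transiently transfected with multiple cis-element reporter units measure endogenous MTF1-driven transcription. After 24 h compound exposure, reporter mRNA is quantified by RT-PCR with 6-FAM labelling, HpaI digestion and capillary electrophoresis; bidirectional fits versus DMSO.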

[8] = ATG_PXRE_CIS: Attagene CIS-FACTORIAL HepG2 Assay for human Pregnane X Receptor Element (PXRE) (AID 2282957); settings: HepG2 Attagene CIS-FACTORIAL PXRE reporter, mRNA; actives raise or lower the signal
In short: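 Transfect HepG2 with MRTUs (cis promoter elements); dose chemical, incubate 24 h; isolate RNA, RT with oligo(dT), PCR, 6-FAM label, HpaI cut, CE. Gain/loss fit vs DMSO.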

[9] = ATG_RORE_CIS: Attagene CIS-FACTORIAL HepG2 Assay for human RAR-related Orphan Receptor Element (RORE) (AID 2282959); settings: HepG2 Attagene cis-factorial RORE reporter, mRNA; actives raise or lower the signal
In short: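 Multiplexed reporter assay measuring mRNA induction from a cis promoter element in transiently transfected HepG2 cells after 24 h treatment. Detection via RT-PCR and capillary electrophoresis fluorescence; DMSO serves as baseline.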

[10] = ATG_Sox_CIS: Attagene CIS-FACTORIAL HepG2 Assay for human SRY-box transcription factor (SOX) (AID 2282960); settings: HepG2 Attagene cis-factorial SOX reporter, mRNA; actives raise or lower the signal
In short: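 Cells were transfected with reporter constructs under cis-regulatory promoters, then exposed to chemicals for 24 h. Reporter transcripts were quantified by fluorescence after RT-PCR and capillary electrophoresis; activity was fitted in both directions against DMSO.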

[11] = ATG_SREBP_CIS: Attagene CIS-FACTORIAL HepG2 Assay for human Sterol Regulatory Element Binding (SREBP) (AID 2282962); settings: HepG2 Attagene cis-factorial SREBP reporter, mRNA; actives raise or lower the signal
In short: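 HepG2 cells transiently transfected with multiplexed cis-element reporter units report endogenous transcription factor activity. After 24 h of chemical exposure, reporter mRNA was quantified by RT-PCR, 6-FAM labelling, HpaI digestion and capillary electrophoresis; bidirectional fits used DMSO as baseline.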

[12] = molecular target: Signal transducer and activator of transcription 3 (Homo sapiens) (UniProt P40763); test: ATG_STAT3_CIS: Attagene CIS-FACTORIAL HepG2 Assay for human Signal Transducer and Activator of Transcription 3 (STAT3) (AID 2282963); settings: HepG2, Attagene cis-factorial STAT3 reporter transcription; actives raise or lower the signal
In short: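 HepG2 cells transiently transfected with cis-element-driven multiple reporter transcription units; after 24 h chemical exposure, reporter mRNA measured by RT-PCR, 6-FAM primer-extension labelling, HpaI digestion and capillary electrophoresis. Bidirectional fitting versus DMSO baseline.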

[13] = ATG_TA_CIS: Attagene CIS-FACTORIAL HepG2 Assay for human TA Basal Promoter (AID 2282964); settings: HepG2 Attagene CIS-factorial TA basal promoter reporter; actives raise or lower the signal
In short: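 Multiplexed mRNA reporter assay, HepG2, 24 h. Reporter cDNA amplified, 6-FAM primer-extended, HpaI-cut, CE-sized; DMSO = negative control and baseline.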

[14] = ATG_TCF_b_cat_CIS: Attagene CIS-FACTORIAL HepG2 Assay for human T-Cell-Factor with beta-catenin (TCF/b-cat) (AID 2282965); settings: HepG2 TCF/beta-catenin cis-reporter transcription, actives raise or lower the signal
In short: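 Using capillary electrophoresis as the read-out, labelled reporter cDNA fragments from transiently transfected HepG2 were sized and quantified. Exposure lasted 24 hours; activity in either direction was referenced to DMSO.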

[15] = ATG_TAL_CIS: Attagene CIS-FACTORIAL HepG2 Assay for human TAL Basal Promoter (AID 2282966); settings: HepG2 Attagene cis-factorial TAL promoter reporter; actives raise or lower the signal;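 note: background control endpoint measuring basal TAL promoter reporter mRNA not a specific factor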
In short: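 Fluorescence of labelled reporter cDNA fragments, resolved by capillary electrophoresis, gave the readout. Human HepG2 liver cells carried transiently transfected cis-element reporter units and were treated for 24 hours; activity was fitted bidirectionally against DMSO.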

[16] = ATG_TGFb_CIS: Attagene CIS-FACTORIAL HepG2 Assay for human Transforming Growth Factor (TGF) (AID 2282967); settings: HepG2 Attagene CIS TGFb reporter, mRNA transcription; actives raise or lower the signal
In short: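 Transcript-level reporter readout: HepG2 transfectants, 24 h exposure, RNA to cDNA, reporter-specific PCR, fluorescent primer extension, capillary sizing against ROX standards. Gain- or loss-of-signal relative to DMSO.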

[17] = molecular target: Paired box protein Pax-6 (Homo sapiens) (UniProt P26367); test: ATG_Pax6_CIS: Attagene CIS-FACTORIAL HepG2 Assay for human Paired Box 6 (PAX6) (AID 2282956); settings: HepG2 CIS-FACTORIAL PAX6 reporter transcription, RNA readout; actives raise or lower the signal
In short: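 HepG2 cells transiently transfected with multiplexed cis-promoter reporter units (endogenous TF activity) were dosed for 24 h. Reporter mRNA was quantified by RT-PCR, 6-FAM labeling, HpaI digestion and capillary electrophoresis; bidirectional fitting versus DMSO baseline.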

[18] = molecular target: Transcription factor Sp1 (Homo sapiens) (UniProt P08047); test: ATG_Sp1_CIS: Attagene CIS-FACTORIAL HepG2 Assay for human Specificity Protein 1 (Sp1) (AID 2282961); settings: HepG2 Sp1 cis-reporter transcription, actives raise or lower the signal
In short: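 Measures mRNA induction of an Sp1-linked reporter in HepG2 cells 24 h post-dosing. Multiplexed reporters read by RT-PCR and capillary electrophoresis; DMSO serves as negative control and baseline.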

[19] = ATG_PBREM_CIS: Attagene CIS-FACTORIAL HepG2 Assay for human Phenobarbital-responsive Enhancer Module (PBREM) (AID 2282955); settings: HepG2 PBREM cis-reporter, Attagene multiplexed transcription; actives raise or lower the signal
In short: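 HepG2, transient MRTU transfection, 24 h dosing; RNA → oligo(dT) RT → PCR → 6-FAM extension → HpaI → CE. Bidirectional fit vs DMSO.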

[20] = ATG_PPRE_CIS: Attagene CIS-FACTORIAL HepG2 Assay for human Peroxisome Proliferator-activated Response Element (PPRE) (AID 2282958); settings: HepG2 PPRE cis-element reporter, Attagene transcription factor profiling; actives raise or lower the signal
In short: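 Transcript-level reporter induction in transfected HepG2 cells after 24 h chemical exposure, quantified by fluorescence from RT-PCR products separated by capillary electrophoresis.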

Measured: AC50

Sequence of Heat shock factor protein 1 (Homo sapiens) (Q00613 whole entry, looked up): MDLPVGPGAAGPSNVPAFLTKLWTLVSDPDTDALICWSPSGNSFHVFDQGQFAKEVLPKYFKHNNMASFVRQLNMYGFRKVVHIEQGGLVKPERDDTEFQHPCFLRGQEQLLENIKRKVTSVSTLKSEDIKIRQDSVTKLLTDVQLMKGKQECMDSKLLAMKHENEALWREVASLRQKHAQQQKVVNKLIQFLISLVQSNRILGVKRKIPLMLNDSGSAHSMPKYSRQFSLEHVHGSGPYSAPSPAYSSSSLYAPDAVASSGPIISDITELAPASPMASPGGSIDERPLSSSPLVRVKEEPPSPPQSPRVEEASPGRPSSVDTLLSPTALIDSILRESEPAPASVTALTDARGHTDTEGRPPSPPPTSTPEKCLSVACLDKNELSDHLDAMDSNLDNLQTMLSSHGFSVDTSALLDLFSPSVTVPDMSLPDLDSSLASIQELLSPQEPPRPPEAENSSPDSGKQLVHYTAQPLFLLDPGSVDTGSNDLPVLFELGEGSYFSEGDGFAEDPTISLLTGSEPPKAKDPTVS
Sequence of Paired box protein Pax-6 (Homo sapiens) (P26367 whole entry, looked up): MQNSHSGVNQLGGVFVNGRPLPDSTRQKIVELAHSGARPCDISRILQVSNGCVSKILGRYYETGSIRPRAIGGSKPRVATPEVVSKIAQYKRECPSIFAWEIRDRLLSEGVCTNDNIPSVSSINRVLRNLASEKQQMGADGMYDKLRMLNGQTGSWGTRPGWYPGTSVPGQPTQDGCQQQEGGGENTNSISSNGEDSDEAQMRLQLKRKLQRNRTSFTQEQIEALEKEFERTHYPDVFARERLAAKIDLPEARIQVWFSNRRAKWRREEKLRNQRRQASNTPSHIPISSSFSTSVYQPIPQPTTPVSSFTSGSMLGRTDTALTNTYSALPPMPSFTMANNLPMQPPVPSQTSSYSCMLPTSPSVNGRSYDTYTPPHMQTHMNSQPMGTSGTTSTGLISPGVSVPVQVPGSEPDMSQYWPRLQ
Sequence of Signal transducer and activator of transcription 3 (Homo sapiens) (P40763 whole entry, looked up): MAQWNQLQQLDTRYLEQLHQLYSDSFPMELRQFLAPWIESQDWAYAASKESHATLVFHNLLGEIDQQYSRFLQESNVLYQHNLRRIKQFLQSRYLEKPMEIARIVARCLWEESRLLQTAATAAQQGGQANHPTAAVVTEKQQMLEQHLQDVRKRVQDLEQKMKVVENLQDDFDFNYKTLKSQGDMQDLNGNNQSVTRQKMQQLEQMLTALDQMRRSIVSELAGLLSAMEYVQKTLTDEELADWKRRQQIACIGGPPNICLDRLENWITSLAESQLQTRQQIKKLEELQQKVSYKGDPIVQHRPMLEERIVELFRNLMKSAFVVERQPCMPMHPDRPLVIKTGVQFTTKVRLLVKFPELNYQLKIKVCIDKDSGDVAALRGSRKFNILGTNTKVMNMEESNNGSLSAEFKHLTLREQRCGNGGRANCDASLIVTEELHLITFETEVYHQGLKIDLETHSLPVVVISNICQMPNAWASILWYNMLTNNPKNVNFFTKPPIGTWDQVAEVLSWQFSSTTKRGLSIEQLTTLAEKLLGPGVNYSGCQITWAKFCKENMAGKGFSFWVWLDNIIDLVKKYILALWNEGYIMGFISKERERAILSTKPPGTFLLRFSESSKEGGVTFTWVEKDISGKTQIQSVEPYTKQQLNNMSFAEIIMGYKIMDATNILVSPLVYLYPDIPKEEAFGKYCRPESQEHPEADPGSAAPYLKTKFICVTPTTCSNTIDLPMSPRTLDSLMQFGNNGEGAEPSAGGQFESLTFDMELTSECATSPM
Sequence of Hepatocyte nuclear factor 6 (Homo sapiens) (Q9UBC0 whole entry, looked up): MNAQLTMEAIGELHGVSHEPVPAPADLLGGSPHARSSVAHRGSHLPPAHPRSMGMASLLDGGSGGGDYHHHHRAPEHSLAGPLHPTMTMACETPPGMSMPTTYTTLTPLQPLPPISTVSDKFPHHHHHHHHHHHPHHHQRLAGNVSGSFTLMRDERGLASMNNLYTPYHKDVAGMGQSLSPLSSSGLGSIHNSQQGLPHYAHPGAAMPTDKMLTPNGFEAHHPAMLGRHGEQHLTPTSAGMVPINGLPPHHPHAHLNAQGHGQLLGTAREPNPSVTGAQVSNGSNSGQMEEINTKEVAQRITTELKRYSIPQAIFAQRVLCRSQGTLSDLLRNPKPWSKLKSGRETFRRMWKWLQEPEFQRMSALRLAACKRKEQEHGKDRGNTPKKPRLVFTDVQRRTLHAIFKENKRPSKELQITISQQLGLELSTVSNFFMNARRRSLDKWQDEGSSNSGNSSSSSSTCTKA
Sequence of Transcription factor Sp1 (Homo sapiens) (P08047 whole entry, looked up): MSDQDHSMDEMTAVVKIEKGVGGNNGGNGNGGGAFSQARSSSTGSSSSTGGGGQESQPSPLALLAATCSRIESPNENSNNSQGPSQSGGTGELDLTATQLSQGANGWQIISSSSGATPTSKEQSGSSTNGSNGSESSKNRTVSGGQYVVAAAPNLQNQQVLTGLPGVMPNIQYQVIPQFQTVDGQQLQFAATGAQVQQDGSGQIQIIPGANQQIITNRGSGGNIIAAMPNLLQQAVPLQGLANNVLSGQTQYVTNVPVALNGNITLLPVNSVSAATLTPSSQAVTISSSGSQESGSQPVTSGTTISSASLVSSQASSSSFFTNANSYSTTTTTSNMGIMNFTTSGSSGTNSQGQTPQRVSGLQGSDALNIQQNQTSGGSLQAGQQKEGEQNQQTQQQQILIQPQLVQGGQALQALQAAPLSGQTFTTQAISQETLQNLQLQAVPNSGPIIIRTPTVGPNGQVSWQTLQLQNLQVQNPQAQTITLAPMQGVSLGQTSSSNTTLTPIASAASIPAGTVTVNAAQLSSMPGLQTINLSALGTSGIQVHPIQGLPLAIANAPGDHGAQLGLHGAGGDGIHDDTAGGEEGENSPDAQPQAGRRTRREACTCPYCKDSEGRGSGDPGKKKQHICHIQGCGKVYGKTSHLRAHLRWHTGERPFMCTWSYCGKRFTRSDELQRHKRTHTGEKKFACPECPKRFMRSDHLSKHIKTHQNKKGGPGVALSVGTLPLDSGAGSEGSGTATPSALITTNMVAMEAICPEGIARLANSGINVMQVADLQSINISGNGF
Sequence of Hypoxia-inducible factor 1-alpha (Homo sapiens) (Q16665 whole entry, looked up): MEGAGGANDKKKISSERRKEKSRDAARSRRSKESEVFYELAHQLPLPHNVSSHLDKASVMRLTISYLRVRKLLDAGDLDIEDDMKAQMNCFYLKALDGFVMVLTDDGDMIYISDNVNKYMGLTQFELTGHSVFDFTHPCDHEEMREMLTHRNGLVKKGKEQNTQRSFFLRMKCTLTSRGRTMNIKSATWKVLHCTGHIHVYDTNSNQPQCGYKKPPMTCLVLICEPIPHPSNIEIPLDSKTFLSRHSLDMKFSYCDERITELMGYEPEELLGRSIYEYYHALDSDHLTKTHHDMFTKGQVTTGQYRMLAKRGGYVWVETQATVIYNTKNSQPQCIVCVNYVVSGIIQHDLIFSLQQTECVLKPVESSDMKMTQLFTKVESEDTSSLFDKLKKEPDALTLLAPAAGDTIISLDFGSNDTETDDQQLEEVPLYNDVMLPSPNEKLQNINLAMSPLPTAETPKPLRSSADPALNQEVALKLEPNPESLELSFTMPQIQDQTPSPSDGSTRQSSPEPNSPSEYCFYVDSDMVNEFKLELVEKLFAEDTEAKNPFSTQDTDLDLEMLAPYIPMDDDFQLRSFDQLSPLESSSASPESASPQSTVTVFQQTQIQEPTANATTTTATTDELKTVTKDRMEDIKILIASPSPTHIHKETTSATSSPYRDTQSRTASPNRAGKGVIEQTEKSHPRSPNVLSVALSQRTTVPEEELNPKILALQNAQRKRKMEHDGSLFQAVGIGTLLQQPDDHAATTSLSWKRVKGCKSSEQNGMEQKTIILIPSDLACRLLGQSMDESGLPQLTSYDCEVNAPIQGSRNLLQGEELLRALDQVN

Brc1ccc(Oc2c(Br)cc(Br)cc2Br)c(Br)c1
not listed: [17] | [18] | [19] | [20]
inactive: all other assays above

CN(C)C(=S)S
active: [8] 26.3 µM
not listed: [9] | [19] | [20]
inactive: all other assays above

CS(=O)(=O)c1ccc(C(=O)C2C(=O)CCCC2=O)c(Cl)c1COCC(F)(F)F
active: [8] 26.4 µM
not listed: [6] | [16]
inactive: all other assays above

CCN(N=O)C(N)=O
not listed: [14] | [19] | [20]
inactive: all other assays above

Cc1c([N+](=O)[O-])c(C)c([N+](=O)[O-])c(C(C)(C)C)c1[N+](=O)[O-]
active: [1] 22.5 µM | [7] 64.1 µM | [8] 1.54 µM
not listed: [19] | [20]
inactive: all other assays above
